# Laboratory results from PubChem BioAssay AID624396 (The Scripps Research Institute Molecular Screening Center, 2012).
# Calls of active or inactive are those of the source.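 How the source made its calls: active means over 15% of cells apoptotic at 25 µM, or half-maximal dose of 10 µM or lower; inactive means the rest.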
# System: DHL-10
# Test: pro-apoptotic nuclear morphology in cancer cells – imaging, DAPI staining, cell line panel, probe, mechanism study for MCL1-BIM inhibitor project, late-stage follow-up (AID 624396)
# Settings: cancer cell panel apoptosis
smiles,measurement,value
CCN1CCN(C(c2ccc(C(F)(F)F)cc2)c2ccc3cccnc3c2O)CC1 (stereo unspecified),outcome,inactive
